Experimental data reported in PubChem BioAssay (NCI).
The panel holds about 83,000 compounds, 20% with a hit somewhere; the sample as a whole holds those more often.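 Values shown are percent growth following 48 h exposure of cells in 96-well plates to a single concentration of compound; below 10 was considered active.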 Unmarked numbers belong to inactive results. Active and inactive are the calls of the source.

What follows are compounds tested on RXF 393 renal (assay: NCI-60 one-dose screen, 48 h (100 = growth as untreated, 0 = no growth, -100 = all killed)). Details: 10 µM unless noted.
Work on `COc1cc(Nc2ncccc2C(=O)Nc2nc3ccc(F)cc3s2)cc(OC)c1OC` yielded a growth of 139%. `Cc1ccc(Cn2cc(COc3ccc4c5ccnc(C)c5n(CCCc5ccccc5)c4c3)nn2)cc1` gave a growth of 114%. With `O=C(Nc1ccc(-n2ccc3c(NC(=O)c4ccccc4)ncnc32)cc1)Nc1ccc(Cl)c(C(F)(F)F)c1` the growth was -56.9% (active). `CCCCOc1c(N)cc(Cl)cc1C(=O)OCCN(CC)CC` was tested, and the growth was 125%. `CC(Cl)(CCl)CS(=O)(=O)c1ccc(Cl)cc1` (centres undefined) gave a growth of 93.1%. For `CCc1c(C)c2cc3c(c(C)c2oc1=O)OCC(=O)N3`, the growth was 68%. In the case of `Cc1ccc(NC(=O)CN2CCOCC2)cc1Cl`, the growth is reported as 104%. `CC1(C)CC(=O)C2=C(C1)OC1=C(C(=O)CC(C)(C)C1)C2c1ccc(OCc2cn(-c3ccc(F)cc3F)nn2)cc1` was tested, and the growth was 107%. In the case of `COc1cccc(-c2nc3sccn3c2-c2ccnc(NCCNC(=O)Nc3cccc(C(F)(F)F)c3)n2)c1`, the growth is reported as 6.3% (active). Compound `CN(C)c1ccc(/C=N/N=C(N)N)cc1` has a growth of 75.1%.

Each compound was assayed on SF-268 CNS in the same assay as above. Details: 10 µM unless noted.
`COc1ccc(C(=O)NC(=O)Nc2ccc3c(c2)NC(=O)/C3=C\c2[nH]c(C)c(CCC(=O)O)c2C)c(F)c1` showed a growth of 35%. For `Cn1c(I)c(C#C[Si](C)(C)C)c(=O)[nH]c1=O`, the growth was -8.38% (active). In the case of `COC(=O)c1oc2c(C(C)=O)c(OCCCN(C)C)ccc2c1C`, the growth is reported as 207%. `CC(C)NCC(O)COc1ccc(CC(N)=O)cc1` (centres undefined) was tested, and the growth was 112%. For `O=C(NCCNc1nccc(-c2c(-c3cccc(O)c3)nc3sccn23)n1)Nc1cccc(C(F)(F)F)c1`, the growth was 26.2%. Compound `CNCCCOc1c(Br)cc(CCNC(=O)/C(Cc2ccc(OC)c(Br)c2)=N/O)cc1Br` has a growth of 53%. Work on `COc1cccc(-c2nc3sccn3c2-c2ccnc(NCCNC(=O)c3ccccc3)n2)c1` yielded a growth of 92.7%. `O=C(N/N=C1\SCC(=O)N1c1ccccc1)c1cc(-c2cc3ccccc3o2)nn1-c1ccccc1` was tested, and the growth was 103%. For `Cc1ccc2c(c1)Nc1ccc(C)cc1C2(C)C`, the growth was 105%. `COc1cc(NC(C)CCCN2C(=O)c3ccccc3C2=O)c2nccc(C)c2c1OC` (centres undefined) gave a growth of 104%. In the case of `NCC(=O)NS(=O)(=O)OC[C@H]1O[C@@H](n2cnc3c(N)ncnc32)[C@H](O)[C@@H]1O`, the growth is reported as 3.78% (active). Work on `CCN(CC)CC(=O)Nc1c(C)cccc1C` yielded a growth of 108%. `Nc1ncnc2c1c(-c1ccc(Oc3ccccc3)cc1)nn2C[C@@H]1SSC[C@H]1O` gave a growth of 29.3%. With `COc1cc(/C=C\c2cc(/C=C\c3ccc(O)c(OC)c3)n(C(=O)CNc3ccccc3OC)n2)ccc1O` the growth was 58.9%. `O=C1OC(N(Cc2ccc(Cl)cc2)c2ccccc2)c2ccccc21` (centres undefined) gave a growth of 105%. For `CN(C)CC/C=C1\c2ccccc2Sc2ccc(Cl)cc21`, the growth was 68.8%. Compound `O=C(Nc1cccc(-n2ccc3c(NC(=O)c4ccccc4)nccc32)c1)Nc1cc(C(F)(F)F)cc(C(F)(F)F)c1` has a growth of 22.1%. Work on `CCCCC(=O)Nc1nc2ccc(SCCC)cc2s1` yielded a growth of 61.6%. For `CCN(CC)c1ccc(C2CC(c3cc(OC)c(OC)c(OC)c3)=NN2)cc1` (centres undefined), the growth was 28.1%. `c1ccc2nc(Cn3cc[n+](Cc4ccc5ccccc5n4)c3)ccc2c1` was tested, and the growth was 67.1%. With `Clc1ccc(OCc2nc(-c3ccccc3)n[nH]2)c(Cl)c1` the growth was 96.6%. `CC(C)CNCC(=O)Nc1ccc(Cc2ccc(NC(=O)CNCC(C)C)cc2)cc1` gave a growth of 59.7%. In the case of `O=C(O)c1ccc(-n2cc(/C=N/Nc3ccc(F)cc3)c(-c3cccc(C(F)(F)F)c3)n2)cc1`, the growth is reported as 67%. With `CCCCCCCCCCCCCCCCCCNCc1ccc(Cl)cc1` the growth was -63.5% (active). `COc1ccc(CCNC=O)cc1OC` gave a growth of 104%. Work on `O=C(COc1ccc(Cl)cc1Cl)N1N=C(c2ccc(Cl)cc2Cl)CC1(O)c1cc(F)c(Cl)cc1Cl` (centres undefined) yielded a growth of 103%. With `Cc1nccc2c3ccc(OCc4cn(Cc5ccc(Br)cc5)nn4)cc3n(CCCc3ccccc3)c12` the growth was 81%. For `COc1ccc(-c2c(C#N)cnc(N)c2-c2nc3cc(C)c(C)cc3[nH]2)cc1`, the growth was 57.1%. For `O=c1c2ccccc2[nH]n1Cc1ccc2c(c1)OCO2`, the growth was 101%. In the case of `COc1cc(Nc2ncccc2C(=O)Nc2nc3ccc(F)cc3s2)cc(OC)c1OC`, the growth is reported as 90%. With `Cc1ccc(Cn2cc(COc3ccc4c5ccnc(C)c5n(CCCc5ccccc5)c4c3)nn2)cc1` the growth was 95.9%. With `O=C(Nc1ccc(-n2ccc3c(NC(=O)c4ccccc4)ncnc32)cc1)Nc1ccc(Cl)c(C(F)(F)F)c1` the growth was -15% (active). Compound `CCCCOc1c(N)cc(Cl)cc1C(=O)OCCN(CC)CC` has a growth of 98.6%. Work on `CC(Cl)(CCl)CS(=O)(=O)c1ccc(Cl)cc1` (centres undefined) yielded a growth of 101%. `CCc1c(C)c2cc3c(c(C)c2oc1=O)OCC(=O)N3` gave a growth of 68.3%. Compound `Cc1ccc(NC(=O)CN2CCOCC2)cc1Cl` has a growth of 103%. Compound `CC1(C)CC(=O)C2=C(C1)OC1=C(C(=O)CC(C)(C)C1)C2c1ccc(OCc2cn(-c3ccc(F)cc3F)nn2)cc1` has a growth of 84.9%. `COc1cccc(-c2nc3sccn3c2-c2ccnc(NCCNC(=O)Nc3cccc(C(F)(F)F)c3)n2)c1` gave a growth of 62.3%. Compound `CN(C)c1ccc(/C=N/N=C(N)N)cc1` has a growth of 87%.
